Compound activity: PubChem BioAssay, National Center for Advancing Translational Sciences (NCATS)
GLP-1R agonist: activates the human GLP-1 receptor; Potency, µM (doses to about 45.6 µM), most hits filed as activators; HEK293 GLP-1R CRE-luciferase, luminescence, 4-6 h; cells express a hypersensitive GLP-1R form; AID 624172; 380,000 compounds, 0.007% hits
PTHR1 agonist: agonists of human PTHR1 parathyroid hormone receptor; HEK293 GP2 PTHR1 cells, GloSensor cAMP luminescence, 1 h; Potency, µM (top dose mostly 115 µM), actives largely listed as activators; 410,000 compounds, 0.075% hits; AID 743266; also: nearly all actives have a fitted effect of over 55% in size
Target sequence (Q03431 whole entry, looked up): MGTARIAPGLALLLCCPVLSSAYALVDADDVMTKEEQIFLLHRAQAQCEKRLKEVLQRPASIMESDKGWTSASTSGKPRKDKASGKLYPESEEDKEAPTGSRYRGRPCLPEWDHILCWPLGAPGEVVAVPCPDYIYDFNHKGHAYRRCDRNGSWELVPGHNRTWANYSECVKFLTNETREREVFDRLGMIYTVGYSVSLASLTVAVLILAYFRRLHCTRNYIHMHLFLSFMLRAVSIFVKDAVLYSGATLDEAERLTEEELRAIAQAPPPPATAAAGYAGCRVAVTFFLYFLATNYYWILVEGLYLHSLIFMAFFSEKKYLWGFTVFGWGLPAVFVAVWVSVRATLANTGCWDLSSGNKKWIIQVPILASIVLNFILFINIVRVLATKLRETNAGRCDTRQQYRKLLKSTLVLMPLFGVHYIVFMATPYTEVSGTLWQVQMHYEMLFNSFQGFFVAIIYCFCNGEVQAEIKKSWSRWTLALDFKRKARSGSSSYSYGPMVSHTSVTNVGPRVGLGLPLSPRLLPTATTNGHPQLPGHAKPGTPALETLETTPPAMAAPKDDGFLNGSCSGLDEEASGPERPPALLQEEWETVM
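HEK-293-derived GP2 cells expressing PTHR1 and a GloSensor cAMP reporter, 3,000/well, plated overnight, given luciferin plus IBMX (each 0.5 mM as added) for 1 h at 37 °C, then compound for 1 h at 37 °C. Luminescence was read after 15 min at room temperature.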
GLP1R inv ag: GLP-1 receptor (human) inverse agonism | HEK293 GLP-1R CRE-luciferase, luminescence, 24 h; GLP-1R form is constitutively active | Potency, µM (doses to about 38.3 µM), actives largely listed as inhibitors | 410,000 compounds, 1.6% hits | AID 624417; also: nearly all actives have a fitted effect of over 55% in size
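Seeding at 200 cells/uL, 12 h culture, 24 hr compound treatment, then luciferase reagent and a luminescence read; cells are HEK293 stably expressing a constitutively active GLP-1R plus cAMP-responsive luciferase.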
GLP1R cytotox: cytotoxicity in counter-screen for GLP-1R inverse agonists; AID 624418; Potency, µM (titrated, usually from 38.3 µM), most hits filed as inhibitors; HEK293 cAMP-luciferase reporter cells, luminescence, 24 h; 410,000 compounds, 0.13% hits;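 also: loss of luciferase light is scored as toxicity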
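Step one: seed cells (200 cells/uL, DMEM with 10% Nu serum, 1% pen-strep). Step two: 12-hour incubation at 37 deg C. Step three: pin 23 nL compound, incubate 24 hr. Step four: add luciferase reagent, read luminescence 12 min later.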
A number is an active result; – = inactive; ? = inconclusive; · = no result shown; [ ] = another dose, or the depositor's remark. A selection: hits, their analogues and other compounds. The true share with any hit is near 1.7%. Calls follow the shape of the dose curve; as a rule, active = well fitted curve in the direction sought with a large enough effect; inconclusive = small, poorly fitted or top-dose-only effect, or another doubt; inactive = no such curve, though single readings can be large; an effect the other way counts as inactive or inconclusive.

SMILES	GLP-1R agonist	PTHR1 agonist	GLP1R inv ag	GLP1R cytotox
CC(=O)c1ccc(OCC(=O)Nc2ccccc2N2CCCC2)cc1	–	–	–	–
O=C1OC(c2cc(I)c(O)c(I)c2)(c2cc(I)c(O)c(I)c2)c2ccccc21	–	·	·	·
Cc1ccc(C2c3[nH]c4ccccc4c3CCN2C(=O)CSc2ccccc2)cc1 (configuration not stated)	·	–	?	–
Cc1cc(C)c(S(=O)(=O)N2CCN(C(=O)CCOc3ccccc3C)CC2)c(C)c1	–	–	–	–
Cc1ccc2c(c1)nnn2C1CCN(S(=O)(=O)c2ccc(C(=O)N3C(C)CCCC3C)cc2)CC1 (configuration not stated)	–	–	3.98µM	–
Cc1ccc(NC(=S)NCC2CCN(C(C)c3ccccc3)C2)cc1 (configuration not stated)	–	–	?	–
CCOC(=O)c1oc2ccc(Br)cc2c1NC(=O)CN1CCN(C)CC1	10µM	–	8.9µM	–
CCc1cc(-c2nnn(-c3cc(C(C)C)ccc3C)c2CC)ccc1-c1cn(CCc2c[nH]c3ccccc23)nn1	–	–	2.51µM	–
Cc1cccc(CNC(=O)c2oc3c(c2C)-c2nn(Cc4cccc(Cl)c4)cc2CC3)c1	·	–	?	–
CCN(Cc1nc2ccccc2c(=O)[nH]1)C(=O)COc1ccccc1Cc1ccccc1	–	–	13µM	–
Cc1ccc(C)c(OCCC(=O)N2CCN(S(=O)(=O)c3cc(C)ccc3C)CC2)c1	–	–	11µM	–
CCC12C(=O)C(CC)(C(c3ccccc3)=C1c1ccccc1)[C@@H]1C(=O)N(c3ccc(C)cc3)C(=O)C12 (some centres not stated)	–	–	–	–
COc1ccc(NC(=O)CC2C(=O)N(c3cccc(OC)c3)C(=O)N2Cc2ccc3c(c2)OCO3)cc1 (configuration not stated)	·	–	–	–
O=C(NC(=S)N1CCN(c2ccc(Cl)cc2[N+](=O)[O-])CC1)c1ccco1	–	–	–	?
COc1cc(OC)cc(-c2c(-c3ccc(F)cc3)c3cc(Br)ccc3n2C)c1	–	–	7.94µM	–
CCOC(=O)C1(CCOc2ccccc2)CCN(Cc2ccc(OCC)c(CO)c2)CC1	–	–	11µM	–
CCOC(=O)C1=C(C)NC(C)=C(C(=O)OCC)C1c1cccs1	–	–	–	–[1.53 µM]
CCC(=O)c1ccc(OCC(=O)Nc2cccc(S(=O)(=O)N(C)c3ccccc3)c2)cc1	–	–	?	–
O=[N+]([O-])c1ccc(OC/C=C2\Oc3ccc([N+](=O)[O-])cc3C2N2CCOCC2)cc1 (configuration not stated)	–	–	?	–
CC(=O)c1ccc(OCc2cc(C(=O)N(C)CCOc3ccc(C)cc3)no2)cc1	–	–	10µM	–
CN(C)c1ccc(N=Nc2nc3ccccc3n2C)cc1	–	–	?	5.01µM
COCCNC(=O)C1CCC(CNS(=O)(=O)c2ccc3c(c2)CC(C)N3C(C)=O)CC1 (configuration not stated)	·	–	–	–
CC1(c2ccccc2)O[C@@H]2C[C@H]3[C@@H]4CCC5=CC(=O)C=C[C@]5(C)[C@@]4(F)[C@@H](O)C[C@]3(C)[C@]2(C(=O)CO)O1 (some centres not stated)	–	–	7.9µM	–
Nc1nc(F)nc2c1ncn2[C@@H]1O[C@H](COP(=O)(O)O)[C@@H](O)[C@@H]1O	–	·	·	·
COc1ccccc1N1CCN(C(=O)CCS(=O)(=O)c2cc(Br)cc3c2N(C(=O)C2CC2)CC3)CC1	·	–	–	–
SMILES	GLP-1R agonist	PTHR1 agonist	GLP1R inv ag	GLP1R cytotox
Cc1ccc(-c2onc(C)c2C)cc1S(=O)(=O)Nc1cccc(Cl)c1C	·	–	10µM	?
COc1cc(OC)cc(C(=O)Nc2nc(CC(=O)NCCc3ccccc3)cs2)c1	–	–	?	–
COc1cccc(NC(=O)Cn2c(=O)n(-c3ccc(C)cc3)c(=O)c3ccc(C(=O)NCc4ccco4)cc32)c1	·	–	?	?
O=C(Cc1ccc(F)cc1)Nc1ccccc1N1CCCC1	–	–	?	–
Cc1ccc(S(=O)(=O)N2CCC(=O)N([C@H](COCc3ccc(Cl)cc3Cl)Cc3ccccc3)CC2)cc1	–	–	?	–
Cc1ccc(C)c(C(=O)CCC(=O)NCc2ccc(Cl)cc2)c1	–	–	10µM	–
CCOCC(O)CNc1ccccc1 (configuration not stated)	–	–	–	–
Cc1cccc(CN(CC(=O)N/N=C/c2cccs2)S(=O)(=O)c2ccc(Cl)cc2)c1	–	–	8.9µM	–
O=C(C(Cc1ccccc1)n1cccc1)N1CCN(c2cccc(Cl)c2)CC1 (configuration not stated)	–	–	11.2µM	–
Cc1ccc(C)c(NC(=S)NCCSc2ccc(Cl)cc2)c1	–	–	?	?
Clc1ccc(-c2csc(Nc3ccccc3)[n+]2Cc2ccco2)c(Cl)c1	–	–	2.82µM	–
OC(CNc1ccccc1)COc1ccc(OCC(O)CNc2ccccc2)cc1 (configuration not stated)	–	–	6.3µM	–
CCOC(=O)C1(CCOc2ccccc2)CCN(Cc2cccc(OC)c2OC)CC1	–	–	10µM	–
Clc1ccc(CN2C3=NCCCN3c3ccccc32)cc1	–	–	?	–
CCCOc1ccc(C(=O)N2CCN(Cc3ccc4c(c3)OCO4)CC2)cc1	–	–	7.9µM	–
